Out of some 310,000 compounds screened, about 14,000 (4.5%) showed an effect of 50% or more. The effect is printed as a negative number. The sample holds strong results, similar compounds and a random draw of the others, so the mix is not that of the screen.
target: human ether-à-go-go-related gene (hERG) potassium channel (human, UniProt Q12809); test: primary screen, population patch clamp on CHO cells stably expressing hERG; higher = less effect of the substance
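Note: peak tail current of the secondary pulse compared with the same well before compound.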

Sequence of human ether-à-go-go-related gene (hERG) potassium channel (Q12809 whole entry, looked up): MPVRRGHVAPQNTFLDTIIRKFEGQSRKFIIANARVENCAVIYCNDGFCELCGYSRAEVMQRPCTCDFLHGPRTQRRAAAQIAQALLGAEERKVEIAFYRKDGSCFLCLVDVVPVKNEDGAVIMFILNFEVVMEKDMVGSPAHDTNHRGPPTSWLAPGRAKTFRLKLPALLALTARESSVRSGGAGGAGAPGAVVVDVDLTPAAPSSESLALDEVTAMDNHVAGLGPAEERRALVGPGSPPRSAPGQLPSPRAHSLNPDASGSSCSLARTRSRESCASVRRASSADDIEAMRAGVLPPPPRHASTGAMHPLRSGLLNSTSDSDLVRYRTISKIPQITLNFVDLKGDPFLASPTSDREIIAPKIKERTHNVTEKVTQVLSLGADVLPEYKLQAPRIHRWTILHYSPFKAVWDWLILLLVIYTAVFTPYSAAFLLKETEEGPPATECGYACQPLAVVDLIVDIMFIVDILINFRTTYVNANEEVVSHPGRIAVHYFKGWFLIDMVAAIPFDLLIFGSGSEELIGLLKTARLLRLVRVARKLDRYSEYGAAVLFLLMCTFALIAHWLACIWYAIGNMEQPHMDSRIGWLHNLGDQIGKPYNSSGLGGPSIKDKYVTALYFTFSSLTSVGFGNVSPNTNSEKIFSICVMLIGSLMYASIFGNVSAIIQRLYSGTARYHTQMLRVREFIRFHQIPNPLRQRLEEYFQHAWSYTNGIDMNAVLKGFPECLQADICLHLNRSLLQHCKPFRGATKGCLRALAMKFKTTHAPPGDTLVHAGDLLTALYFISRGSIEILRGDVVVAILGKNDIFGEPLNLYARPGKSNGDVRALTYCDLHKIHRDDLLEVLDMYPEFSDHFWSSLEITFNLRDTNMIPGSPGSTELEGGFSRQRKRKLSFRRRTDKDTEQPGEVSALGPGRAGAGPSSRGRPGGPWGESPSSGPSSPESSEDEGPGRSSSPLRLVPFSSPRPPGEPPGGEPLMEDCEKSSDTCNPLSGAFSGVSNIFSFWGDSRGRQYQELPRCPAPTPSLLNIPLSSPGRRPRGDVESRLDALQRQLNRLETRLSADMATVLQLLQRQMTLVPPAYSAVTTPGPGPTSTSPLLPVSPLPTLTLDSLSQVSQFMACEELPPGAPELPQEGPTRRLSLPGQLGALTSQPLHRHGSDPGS

Going from CCOC(=O)C1(Cc2cccc(OC)c2)CCCN(Cc2cc(OC)c(O)c(OC)c2)C1 (centres unmarked) to CCOC(=O)C1(Cc2cccc(OC)c2)CCN(Cc2ccc(OC)c(OC)c2)CC1, the “hERG current change (%, negative = inhibition) at 10uM” value falls from -33.7% to -68.8%.

Going from CCOC(=O)C1(Cc2cccc(OC)c2)CCN(CCO)CC1 to CCOC(=O)C1(Cc2cccc(OC)c2)CCN(CC(O)CO)CC1 (centres unmarked), the “hERG current change (%, negative = inhibition) at 10uM” value rises from -54.3% to -4.39%.

First: CCOC(=O)C1(Cc2cccc(OC)c2)CCN(Cc2ccc(OC)c(O)c2)CC1
Second: CCOC(=O)C1(Cc2cccc(OC)c2)CCN(Cc2cccc(O)c2)CC1
The “hERG current change (%, negative = inhibition) at 10uM” value of the first is lower: -77.9% for the first, -54.7% for the second.

Going from CCOC(=O)C1(Cc2cccc(OC)c2)CCN(Cc2csc(C(C)=O)c2)CC1 to CCOC(=O)C1(Cc2cccc(OC)c2)CCN(Cc2ccc(C)s2)CC1, the “hERG current change (%, negative = inhibition) at 10uM” value falls from -41.1% to -67.1%.

First: CCOC(=O)C1(Cc2cccc(OC)c2)CCN(Cc2ccc3c(c2)OCCO3)CC1
Second: CCOC(=O)C1(Cc2cccc(OC)c2)CCN(Cc2ccccc2)CC1
The “hERG current change (%, negative = inhibition) at 10uM” value of the first is higher: -38% for the first, -40.3% for the second.

Going from COc1ccc([C@H]2CC(=O)C=C(c3cccc(OCc4ccccc4)c3)C2)cc1 to COc1cccc(N2C(=O)CC(N3CCc4ccccc4C3)C2=O)c1 (centres unmarked), the “hERG current change (%, negative = inhibition) at 10uM” value rises from 10.8% to 13.1%.

Compared with Cc1ccc(-n2nc3c(=O)n(CCCC(=O)NCc4cccc(F)c4)nc(C)c3c2C)cc1, Cc1ccc(OCC(=O)NCCc2c[nH]c3ccccc23)cc1 is higher in “hERG current change (%, negative = inhibition) at 10uM” value: -21.7% for the first, 17.1% for the second.

Compared with CC(C)(C)N/N=C/c1cc(Cl)cc([N+](=O)[O-])c1O.Cl, CC(C)[C@@H](N)C(=O)N/N=C/c1ccc2nccnc2c1.Cl is higher in “hERG current change (%, negative = inhibition) at 10uM” value: -10.9% for the first, 17.1% for the second.

Going from Cc1onc(-c2ccccc2Cl)c1C(=O)N1CCN(c2ncccn2)CC1 to O=C(c1ccc2ccccc2c1)N1CCN(c2ccccn2)CC1, the “hERG current change (%, negative = inhibition) at 10uM” value falls from 2.45% to -20%.

Going from CCOC(=O)c1ccccc1NC(=O)COC(=O)C1=COCCO1 to COc1cc(Cl)c(C)cc1NC(=O)COC(=O)c1cc(SC)ccc1Cl, the “hERG current change (%, negative = inhibition) at 10uM” value rises from 4.78% to 8.99%.

Compared with Cc1nc2ccccn2c1C(=O)CSc1ccc(Cl)cc1Cl, Cn1c2ccccc2c2nnc(SCC(=O)Nc3cccc(O)c3)nc21 is lower in “hERG current change (%, negative = inhibition) at 10uM” value: -4.24% for the first, -45.6% for the second.

Going from COc1cc2c(C)nc(C)c(C#N)c2cc1OC.Cl to COc1ccc(/C(C)=N/NC(=O)c2cc(C)[nH]n2)c(OC)c1, the “hERG current change (%, negative = inhibition) at 10uM” value rises from -5.92% to 1.33%.

First: Cc1ccc2nc(N3CC(C)OC(C)C3)nc(-c3ccccc3)c2c1 (centres unmarked)
Second: Cc1ccc(O)c(-c2cc3ccccc3[nH]2)c1
The “hERG current change (%, negative = inhibition) at 10uM” value of the first is higher: 5.88% for the first, -15.8% for the second.

Compared with c1ccc(Nc2nc(N3CCNCC3)nc(N3CCOCC3)n2)cc1, Cc1ccccc1Nc1nc(N)nc(CN2CCN(Cc3ccc4c(c3)OCO4)CC2)n1 is lower in “hERG current change (%, negative = inhibition) at 10uM” value: -43% for the first, -68% for the second.

First: CCOC(=O)C1(Cc2ccccc2)CCN(Cc2ccc(C)s2)CC1
Second: CCOC(=O)C1(Cc2cccc(OC)c2)CCN(Cc2cnc(C)s2)CC1
The “hERG current change (%, negative = inhibition) at 10uM” value of the first is lower: -46% for the first, -12.2% for the second.

Compared with CN(C)S(=O)(=O)c1ccc(N2CCOCC2)c(C(=O)NCc2ccc3c(c2)OCO3)c1, Cc1ccccc1N1CCN(Cc2ccc3c(c2)OCO3)CC1 is lower in “hERG current change (%, negative = inhibition) at 10uM” value: -14.7% for the first, -31.2% for the second.

Going from COC(=O)c1ccc(/C=N/Nc2nc3ccccc3[nH]2)cc1 to COc1ccc(CC(=O)N/N=C(/C)CC(=O)N(C)c2ccccc2)cc1, the “hERG current change (%, negative = inhibition) at 10uM” value falls from 11.4% to 9.63%.

Going from C=C(C)C(=O)Nc1cccc(C2=NOC3(C2)C[C@@H](C(N)=O)N(C(=O)c2cc([N+](=O)[O-])cc([N+](=O)[O-])c2C)C3)c1 (some centres unmarked) to CCOC(=O)N1CCN(C(=O)c2ccc3c(c2)NC(=O)/C(=C/c2ccccc2)S3)CC1, the “hERG current change (%, negative = inhibition) at 10uM” value falls from 1.96% to -17.8%.

Going from O=C(Nc1ccc(Cl)c(Cl)c1)N1CCCCCC1 to O=C(Nc1ccc(Cl)c(Cl)c1)N1CCC(N2CCCCC2)CC1, the “hERG current change (%, negative = inhibition) at 10uM” value falls from 2.82% to -63.5%.

Compared with COc1cccc(NC(=O)N2CCC(N3CCCCC3)CC2)c1, Cc1ccc(NC(=O)c2cc(NC(=O)c3ccco3)ccc2N2CCCCC2)cc1 is higher in “hERG current change (%, negative = inhibition) at 10uM” value: -7.99% for the first, 13% for the second.

Compared with Cc1ccc(C(C)(C)C)c(OCCN2CCCC2)c1, Cc1ccc(Nc2nc(N)nc(CN3CCCCCC3)n2)c(C)c1 is lower in “hERG current change (%, negative = inhibition) at 10uM” value: -19.5% for the first, -45.8% for the second.

Compared with Cc1cccc2c1-c1sc(C(=O)Nc3ccccc3N3CCN(C)CC3)cc1CO2, CN1CCN(c2ccccc2NC(=O)c2cc3c(s2)-c2ccccc2OC3)CC1 is lower in “hERG current change (%, negative = inhibition) at 10uM” value: -13.4% for the first, -51.3% for the second.

First: CC1CC(C)CN(CCCNC(=O)c2cc3c(s2)-c2ccccc2OC3)C1 (centres unmarked)
Second: CC1CCCN(CCCNC(=O)c2cc3c(s2)-c2ccccc2OC3)C1 (centres unmarked)
The “hERG current change (%, negative = inhibition) at 10uM” value of the first is higher: -70.2% for the first, -76.4% for the second.

First: CC1CCN(CCCNC(=O)c2cc3c(s2)-c2ccccc2OC3)CC1
Second: O=C(NCCCN1CCOCC1)c1cc2c(s1)-c1ccccc1OC2
The “hERG current change (%, negative = inhibition) at 10uM” value of the first is lower: -74.6% for the first, -44.5% for the second.

First: O=C(O)c1cc2c(s1)-c1ccccc1OC2
Second: COC(=O)c1cc2c(s1)-c1ccccc1OC2
The “hERG current change (%, negative = inhibition) at 10uM” value of the first is higher: 9.73% for the first, 0.157% for the second.

First: O=C(Nc1cccnc1Cl)c1cc2c(s1)-c1ccccc1OC2
Second: O=C(Nc1cccnc1)c1cc2c(s1)-c1ccccc1OC2
The “hERG current change (%, negative = inhibition) at 10uM” value of the first is lower: -3.48% for the first, -2.06% for the second.

First: CC1CCCN(CCCNC(=O)CN2C(=O)COc3ccccc32)C1 (centres unmarked)
Second: CCN1CCN(CCCNC(=O)c2cc3c(s2)-c2ccccc2OC3)CC1
The “hERG current change (%, negative = inhibition) at 10uM” value of the first is higher: -4.59% for the first, -66.7% for the second.

Compared with O=C(Nc1nccs1)c1cc2c(s1)-c1ccccc1OC2, Cc1csc(NC(=O)c2cc3c(s2)-c2ccccc2OC3)n1 is lower in “hERG current change (%, negative = inhibition) at 10uM” value: 16.2% for the first, 3.36% for the second.

First: CCOC(=O)C1CCN(C(=O)c2cc3c(s2)-c2ccccc2OC3)CC1
Second: O=C(NC1CC1)c1cc2c(s1)-c1ccccc1OC2
The “hERG current change (%, negative = inhibition) at 10uM” value of the first is lower: -38.9% for the first, 12.6% for the second.

Going from C=CCn1c(SC)nc2sc3c(c2c1=O)CCc1ccccc1-3 to CN(C)CCNC(=O)c1cc2c(s1)-c1ccccc1OC2, the “hERG current change (%, negative = inhibition) at 10uM” value falls from 10.3% to -67.2%.

First: Cc1ncoc1C(=O)Nc1cccc(Cl)c1
Second: Cc1ccc(OCCC(=O)Nc2ccc3c(c2)OCO3)cc1
The “hERG current change (%, negative = inhibition) at 10uM” value of the first is lower: -7.91% for the first, 0.269% for the second.

Going from OCC[C@H]1C[C@H](O)[C@@H](O)[C@]2(OCCc3ccccc32)O1 to CC1CCCC(C)N1CCCNC(=O)c1cc2c(s1)-c1ccccc1OC2 (centres unmarked), the “hERG current change (%, negative = inhibition) at 10uM” value falls from 2.59% to -69.9%.

First: CC1(C)Cc2c(cnn2-c2ccccc2)C(NC(=O)CCN2CCCC2=O)C1 (centres unmarked)
Second: CC1CCCC(C)N1CCCNC(=O)c1ccc2c(c1)NC(=O)c1ccccc1S2 (centres unmarked)
The “hERG current change (%, negative = inhibition) at 10uM” value of the first is higher: 6.21% for the first, 4.54% for the second.

Going from C=C1CCC[C@]2(C)C[C@H]3OC(=O)C(CNC(C)CC)[C@H]3CC12 (some centres unmarked) to CCOC(=O)c1ccc(NC(=O)Cn2cc3c(n2)CCC(C)C3)cc1 (centres unmarked), the “hERG current change (%, negative = inhibition) at 10uM” value falls from 0.523% to -4.16%.

Compared with CCN(CC)C(=O)c1ccccc1NC(=O)c1ccccc1SC, CCN(Cc1ccccc1)Cc1cccc([N+](=O)[O-])c1 is higher in “hERG current change (%, negative = inhibition) at 10uM” value: -39.6% for the first, -23.5% for the second.

First: CCOCc1nc(C)c(Cl)c(NS(=O)(=O)c2ccc(N)cc2)n1
Second: CCN1CCN(c2nc3ccccc3nc2NS(=O)(=O)c2ccc(NC(C)=O)cc2)CC1
The “hERG current change (%, negative = inhibition) at 10uM” value of the first is higher: 13.9% for the first, 5.21% for the second.

First: COc1ccc(OC)c(N(CC(=O)N2CCCCC2)S(=O)(=O)c2ccc(OC)c(OC)c2)c1
Second: COc1ccc(OC)c2c1C(=O)c1ccccc1C2=O
The “hERG current change (%, negative = inhibition) at 10uM” value of the first is higher: 10.6% for the first, -5.81% for the second.

First: O=C(NCc1cccs1)c1cc2c(s1)-c1ccccc1OC2
Second: CCOc1ccc(NC2=NCC(=O)N2Cc2cccs2)cc1.Cl
The “hERG current change (%, negative = inhibition) at 10uM” value of the first is higher: 1.42% for the first, -1.9% for the second.

First: O=C(O)COCC(=O)N1CCCN(c2nccc(C(F)(F)F)n2)CC1
Second: COC(=O)C1=C(c2ccc(Cl)c(C(F)(F)F)c2)C[C@@H]2CC[C@H]1N2C(=O)NCC1CC1
The “hERG current change (%, negative = inhibition) at 10uM” value of the first is higher: 17.7% for the first, -16.3% for the second.

First: CCCN(CC(=O)Nc1cccc(Br)c1)CC(=O)Nc1ccc(F)c(F)c1F
Second: Cc1ccc(NC(=S)N2CCN(Cc3ccc4c(c3)OCO4)CC2)c(C)c1
The “hERG current change (%, negative = inhibition) at 10uM” value of the first is lower: -10.1% for the first, -1.01% for the second.

First: Cc1ccccc1NC(=S)N1CCN(Cc2ccc3c(c2)OCO3)CC1
Second: COc1ccccc1NC(=S)N1CCN(Cc2ccc3c(c2)OCO3)CC1
The “hERG current change (%, negative = inhibition) at 10uM” value of the first is lower: -10.3% for the first, -1.31% for the second.

Going from Cc1ccc(Nc2nc(N)nc(CCl)n2)c(C)c1 to Cc1ccc(Nc2nc(N)nc(CN3CCC(C)CC3)n2)c(C)c1, the “hERG current change (%, negative = inhibition) at 10uM” value falls from 16.1% to -57.8%.

Compared with Cc1ccc(Nc2nc(N)nc(CN3CCN(Cc4ccc5c(c4)OCO5)CC3)n2)c(C)c1, COc1ccccc1Nc1nc(N)nc(CN2CCN(Cc3ccc4c(c3)OCO4)CC2)n1 is lower in “hERG current change (%, negative = inhibition) at 10uM” value: -76.9% for the first, -78.1% for the second.

First: Cc1cccc(Nc2nc(N)nc(CN3CCC(C)CC3)n2)c1C
Second: COc1ccccc1N1CCN(Cc2ccc3c(c2)OCO3)CC1
The “hERG current change (%, negative = inhibition) at 10uM” value of the first is lower: -37.6% for the first, -20.1% for the second.

For O=C(Nc1nccs1)c1cc2c(s1)CCCCC2, the “hERG current change (%, negative = inhibition) at 10uM” value was 6.98%.
